What all share (experiment): PBM binding z-score (relative to random genomic background probes); higher = stronger binding; sequences stand for … in GC…GCGATTGACAGCGTAGAATGAAGG
The subject of assay [1] is FXR:RXRa (NR concentration 270 nM, RXRa partner concentration 90 nM). The procedure, abridged: (§1)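 Scanned fluorescence from custom Agilent 4×180K protein-binding microarrays was regression-normalized. Binding z-scores use random background probes as reference. Ligand-free nuclear receptor dimers were incubated on the arrays for 1 h and detected with antibodies against each partner (one per run).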

For assay [2], the system named is LXRa:RXRa (NR concentration 270 nM, RXRa partner concentration 90 nM). The procedure, abridged: as §1
The test system of assay [3] is LXRa homodimer (NR concentration 270 nM). The essentials:
as §1

Assay [4] has as its system LXRb:RXRa (NR concentration 270 nM, RXRa partner concentration 90 nM). The procedure, abridged:
as §1

For assay [5], the system named is LXRb homodimer (NR concentration 270 nM). The procedure, abridged: as §1
In assay [6] the test system is PPARa:RXRa (NR concentration 270 nM, RXRa partner concentration 90 nM). The procedure, abridged: as §1
In assay [7] the test system is PPARg:RXRa (NR concentration 180 nM, RXRa partner concentration 90 nM). The procedure, abridged: as §1
The test system of assay [8] is PPARg:RXRa 270nM:90nM, anti-RXR (NR concentration 270 nM, RXRa partner concentration 90 nM). The essentials: as §1
For assay [9], the system named is PPARg:RXRa 30nM:10nM, anti-RXR (NR concentration 30 nM, RXRa partner concentration 10 nM). The essentials: as §1
The test system of assay [10] is PPARg:RXRa 90nM:30nM, anti-RXR (NR concentration 90 nM, RXRa partner concentration 30 nM). The procedure, abridged: as §1
In assay [11] the test system is PPARg:RXRa DBDmut IVT, anti-RXR (DBD mutation: RXRa K156A/R161A, NR concentration 270 nM, RXRa partner concentration 90 nM). The procedure, abridged:
as §1

Assay [12] relates to PPARg:RXRa IVT, anti-PPARg (NR concentration 270 nM, RXRa partner concentration 90 nM). The procedure, abridged:
as §1

Assay [13] relates to PPARg DBDmut:RXRa IVT, anti-PPARg (DBD mutation: PPARg1 K132A/R137A, NR concentration 270 nM, RXRa partner concentration 90 nM). The procedure, abridged:
as §1

Assay [14] deals with PPARg DBDmut IVT, anti-PPARg (DBD mutation: PPARg1 K132A/R137A, NR concentration 270 nM). The procedure, abridged:
as §1

Assay [15] has as its system PPARg homodimer (NR concentration 180 nM). The procedure, abridged: as §1
Assay [16] deals with PXR:RXRa (NR concentration 270 nM, RXRa partner concentration 90 nM). The procedure, abridged: as §1
Assay [17] deals with PXR homodimer (NR concentration 270 nM). The procedure, abridged: as §1
For assay [18], the system named is RARa:RXR (NR concentration 270 nM, RXRa partner concentration 90 nM). The essentials: as §1
In assay [19] the test system is RARa homodimer (NR concentration 270 nM). The essentials: as §1
Assay [20] deals with RARb:RXRa (NR concentration 270 nM, RXRa partner concentration 90 nM). The procedure, abridged:
as §1

For the sequence CCTCGGAGGACAGAAGGTCAGTGCTGTCCGCTTT, the PBM binding z-score in assay [1] is 1.08; in assay [2] it was 1.1; in [3] it was -0.0896; in [4], 0.672; in [5] it was -0.597; in [6], 1.49. Further, the PBM binding z-score in [7] is -0.509; in [8], 0.452; in assay [9] it was -0.825; in assay [10], -0.242; in assay [11] it was -0.0749; in assay [12] it was -0.108. The PBM binding z-score in assay [13] was -0.925; in assay [14], -2; in assay [15], 1.55; in [16], 1.18; in assay [17] it was -0.686; in assay [18], 1.65. For the same sequence, the PBM binding z-score was -0.0741 in assay [19] and 3.28 in assay [20].

In the case of CTCGAATGGTCGTGCTCAGGTGAGTATACCAAAC, the PBM binding z-score in [1] was -0.179; in assay [2], -0.419; in assay [3], -0.51; in [4] it was -0.227; in [5], -0.231; in assay [6] it was -0.0651. Besides, the PBM binding z-score was -0.329 in assay [7]; -0.395 in [8]; -0.488 in [9]; -0.372 in assay [10]; -0.307 in assay [11]; 0.137 in [12]. Moreover, the PBM binding z-score was -1.36 in [13]; 0.0362 in assay [14]; -1 in assay [15]; -0.335 in [16]; -0.382 in [17]; 0.107 in [18]. Moreover, the PBM binding z-score in [19] was determined as 0.169; in assay [20] it was 0.0892.

As for CGAACTAGGTCAGAACAGGCCAGTGAAGGATGAT, the PBM binding z-score is 1.1 in [1]; 0.652 in [2]; -0.282 in assay [3]; 0.231 in assay [4]; -0.675 in assay [5]; 3.02 in assay [6]. The PBM binding z-score is 4.88 in assay [7]; 4.38 in [8]; 1.91 in assay [9]; 3.5 in assay [10]; 6.91 in assay [11]; 7.16 in [12]. Also, the PBM binding z-score in assay [13] is 0.994; in assay [14] it was -0.348; in assay [15] it was 1.63; in assay [16], 0.505; in [17] it was -0.233; in [18], 1.18. Further, the PBM binding z-score was -0.387 in assay [19] and 2.97 in assay [20].

For CCTAGCAGGCCAATCTGGGTCACTCAGGGCTTGA, the PBM binding z-score in assay [1] was 0.175; in [2], 0.973; in assay [3] it was -0.637; in [4], 0.336; in assay [5], -1.06; in [6], 2.61. Besides, the PBM binding z-score in assay [7] is 1.81; in assay [8], 2.15; in [9], -0.232; in assay [10] it was 1.52; in [11], 3.91; in [12], 4.83. The PBM binding z-score in assay [13] is 0.915; in assay [14], -1.07; in assay [15] it was 0.808; in assay [16], 0.386; in assay [17], -0.579; in assay [18], 1.64. Also, the PBM binding z-score is -0.57 in assay [19] and 1.35 in [20].

For TCATATAGCTAAAGGTGAAAGTCGAACGATATGA, the PBM binding z-score was 1.12 in assay [1]; 1.09 in [2]; -0.213 in assay [3]; 1.26 in [4]; -0.321 in assay [5]; 2.67 in assay [6]. For the same sequence, the PBM binding z-score is 2.06 in assay [7]; 3.08 in assay [8]; 3.19 in assay [9]; 3.31 in assay [10]; 1.54 in assay [11]; 1.41 in assay [12]. Further, the PBM binding z-score in assay [13] came to 0.485; in [14] it was 1.01; in [15], 0.548; in assay [16] it was 0.662; in assay [17], 0.459; in assay [18], 1.51. The results for the PBM binding z-score in assay [19] and in assay [20] were 0.712 and 1.62, respectively.

As to AGAAGGAGGGCACGCTGAGTTGATAGCAGAGTAG, the PBM binding z-score in assay [1] is 0.55; in assay [2], 0.52; in assay [3] it was -0.359; in assay [4], 0.551; in assay [5], 0.0256; in assay [6], 1.83. The PBM binding z-score in assay [7] was determined as 1.89; in [8], 1.81; in [9] it was 0.436; in [10], 1.01; in assay [11], 4.39; in assay [12], 4.02. Moreover, the PBM binding z-score amounted to 0.794 in [13]; 0.398 in [14]; 0.378 in [15]; 1.16 in [16]; 0.294 in assay [17]; 0.766 in assay [18]. In addition, the PBM binding z-score in [19] is -0.141; in assay [20], 2.32.

Take ACTCGTTGGTCAGCTGAGGTCACACACAATTCGG: the PBM binding z-score in assay [1] amounted to 3.88; in assay [2] it was 3.44; in [3], 2.55; in [4], 3.61; in assay [5], 0.51; in [6], 3.65. The PBM binding z-score was 1.26 in assay [7]; 1.84 in assay [8]; 0.425 in assay [9]; 1.25 in assay [10]; 0.747 in assay [11]; 2.05 in assay [12]. The PBM binding z-score in assay [13] is -0.129; in assay [14], 0.631; in [15], 3.13; in assay [16], 5.42; in [17], 1.8; in [18] it was 4.47. Also, the PBM binding z-score in assay [19] amounted to 1.77; in assay [20], 3.58.

The values above are taken from the supplement of paper PMC6555819.
